From PubChem BioAssay (NCI)
Values joined by “and” are separate entries in the source; they are usually repeats but may differ in a detail not shown here. Identical values can stand only once. Compounds without any hit were thinned out: in the full panel of roughly 83,000, 20% have a hit.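 Each cell line was grown in a 96-well plate and treated with one concentration of compound for 48 hours. Values below 10 were considered active.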 Active and inactive are the calls of the source.

System: COLO 205 colon
Assay: NCI-60 one-dose screen, 48 h (100 = growth as untreated, 0 = no growth, -100 = all killed)
Conditions: 10 µM
Method: Cells are grown in 96 well plates and exposed to the test compound for 48 hours. Compounds are tested at a single concentration, which is 10^-5 M for most compounds. The reported endpoint is percent growth (GI% or GIPRCNT), where numbers from 0 - 100% represent growth inhibition, and numbers from -100% - 0 represent cell death. For example, a value of 40 represents 60% growth inhibition. A value of 0 means no net growth occurred over the course of the experiment. A value of -40 indicates 40% of cells at the beginning of the experiment died by the end of the experiment. A value of -100 means all cells are dead at the end of the experiment.
NCI-60 Human Tumor Cell Lines Screen was performed using the standard one-dose NCI protocol, which is described in more detail at https://dtp.cancer.gov/discovery_development/nci-60/default.htm.
Compounds with GIPRCNT values below 10 were considered active. Activity score was based on GIPRCNT using the following formula: […]
Score is 0 for GIPRCNT values of 100 or above, 50 for GIPRCNT values of 0, and 100 for GIPRCNT values of -100.

Compound	growth
CC(=O)/C=C/c1ccc(OCc2ccc(Cl)cc2)cc1	122% (inactive)
CC(=O)/C=C/c1ccc(N(C)Cc2ccc(C(C)(C)C)cc2)cc1	113% (inactive)
COc1ccc(C(=O)/C=C/c2ccc(OCc3ccc(Cl)cc3)cc2)cc1OC	117% (inactive)

Same assay, conditions: 10 µM unless noted

Compound	growth
Nc1nc(Nc2ccc(F)cc2)nn1C(=O)c1cc(Cl)ccc1Cl	83.8% (inactive)
CCOC(=O)CCCn1c(-c2ccccc2)cc(-c2ccccc2)c(C#N)c1=O	98.4% (inactive)
O=C(O)C1C2CCC1C(O)C2 (stereo not given)	102% (inactive) and 106% (inactive)
O=C1/C(=C/c2cn(-c3ccccc3)nc2-c2ccccc2)SC(=S)N1c1ccc(Cl)cc1	111% (inactive)
N#Cc1ccccc1OCC(=O)Nc1nc2c(s1)COc1ccccc1-2	105% (inactive)
COc1ccc(NC(=O)Nc2ccccc2CNc2nc(Nc3ccc(OCCN4CCCC4)cc3)ncc2Cl)cc1	1.65% (active)
Nc1nc(Cl)nc2c1ncn2C1OC(CO)C(O)C1O (stereo not given)	70% (inactive)
COc1cc(F)c(/C=C/c2cc(/C=C/c3cc(OC)c(OC)cc3F)n(-c3cc(F)cc(F)c3)n2)cc1OC	115% (inactive)
C=CCOc1ccc(/C=C2\SC(=S)N(CCc3ccc(O)cc3)C2=O)cc1	114% (inactive)
Cc1ccc(S(=O)(=O)OC[C@@]2(C)CC[C@]3(C)CC[C@]4(C)C(=C3C2)C=C[C@@H]2[C@@]3(C)CCCNC(C)(C)[C@@H]3CC[C@]24C)cc1	-78% (active)
O=Nc1ccc(NO)c2ccccc12	101% (inactive) and 85.1% (inactive)
CCCCCC#CC1OC23CCCCC2C(C#N)(C(=N)O3)C1(C#N)C#N (stereo not given)	117% (inactive)
CN(C)CCCn1c2c(c3ccc(N4CCNCC4)cc3c1=O)C(=O)c1ccccc1-2	4.57% (active)
COC1=CC(=O)C(OC)=C(O)C1=O	103% (inactive)
Cc1ccc(/C=C/c2c(C(=O)/C=C/c3ccccc3)c(C)nc3ccccc23)cc1	12.7% (inactive)
Cc1nc2sc(C(=O)Nc3cccc4ncccc34)c(N)c2cc1C(C)O (stereo not given)	107% (inactive)
O=C(NNC(=S)Nc1ccccc1)c1ccncc1	128% (inactive)

Compound	growth
O=C(NNc1ccccc1)c1ncc[nH]1	79.7% (inactive)
COc1ccc(/C(C)=C(\c2ccc(OCCN3CCOCC3)cc2)c2ccc(OC(=O)C3CCCCC3)cc2)cc1	110% (inactive)
O/N=C(/c1ccccc1)c1ccc2c3c(cccc13)CC2	117% (inactive) and 103% (inactive)
CCCCCO/N=C\c1c2c(O)c3c(O)c(C)c4c(c3c1O)C(=O)C(C)(O/C=C\C(OC)C(C)C(OC(C)=O)C(C)C(O)C(C)C(O)C(C)/C=C\C=C(\C)C(=O)N2)O4 (stereo not given)	2.86% (active)
O=C(CN1C(=O)S/C(=C\C(Cl)=C\c2ccccc2)C1=O)NC1C=CS(=O)(=O)C1 (stereo not given)	-21.8% (active)
C/C=C(\C)C(=O)N[C@H]1CC[C@]2(C)C3CC[C@@]4(C)C(CC[C@@H]4C(C)N(C)C)C3CCC2[C@H]1OC(C)=O (stereo not given in full)	-90.7% (active)
CCOc1ccc(C(=O)Cc2ccccc2)cc1	120% (inactive) and 125% (inactive)
O=C(NNc1ccccc1)C1CCCN1 (stereo not given)	103% (inactive)
CC(=O)N1N=C(c2ccc(Nc3nc(Nc4ccc(F)cc4)nc(Nc4ccc(F)cc4)n3)cc2)CC1c1ccccc1 (stereo not given)	68.5% (inactive)
COc1ccc(C2Nc3nc(SC)nc(N)c3N=C3c4ccccc4CCC32)cc1 (stereo not given)	112% (inactive)
O=C1/C(=C/c2cn(-c3ccccc3)nc2-c2ccccc2)SC(=S)N1c1ccccc1	117% (inactive)
CN1CCCc2cc(/C=C3\SC(=S)N(C(Cc4ccc(O)cc4)C(=O)O)C3=O)ccc21 (stereo not given)	112% (inactive)
Nc1n[nH]c2cccc(C#Cc3cccc(C(=O)Nc4ccc(CN5CCOCC5)c(C(F)(F)F)c4)c3)c12	13.1% (inactive)
Nc1ccccc1SC(CC(=O)c1ccccc1)c1ccc([N+](=O)[O-])cc1 (stereo not given)	91.6% (inactive) and 102% (inactive)
COc1ccc(CN2CCc3c(Cl)nc(N)nc3C2=O)c(OC)c1	-48.6% [100 µM] (active)
Nc1nc(N)c2c(n1)NC(c1cccc(Nc3ccnc4cc(C(F)(F)F)ccc34)c1)CC(c1ccc(F)cc1)=N2 (stereo not given)	29.1% (inactive)
COc1ccc(Cn2cc(C(=O)Nc3cccnc3Nc3ccccc3)nn2)cc1	113% (inactive)

Same assay, conditions: 100 µM

Compound	growth
CC(=O)/C=C/c1ccc(OCc2ccc(Cl)cc2)cc1	-21.9% (active)
CC(=O)/C=C/c1ccc(N(C)Cc2ccc(C(C)(C)C)cc2)cc1	-72% (active)
COc1ccc(C(=O)/C=C/c2ccc(OCc3ccc(Cl)cc3)cc2)cc1OC	41.8% (inactive)
